HT1080NT lethal – kills 2HG-producing HT-1080-NT fibrosarcoma cells; HT-1080-NT fibrosarcoma viability, CellTiter-Glo ATP luminescence, 48 h; Potency, µM (top dose mostly 46.1 µM), for inactives: at the top dose activity, negative = less viability, actives largely listed as cytotoxic; 360,000 compounds, 1.6% hits; AID 686970;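 further: NT is the 2HG producing partner of a matched IDH1 knockdown line; potency means the concentration at half of the fitted maximal effect; 0% = DMSO-treated cells and -100% = media-only wells without cells; nearly all actives have a fitted effect of over 55% in size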
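Viability by CellTiter-Glo luminescence after 48 h compound exposure at 37C of HT-1080-NT cells (750/well, RPMI, 5% FBS). % activity scaled between DMSO wells and medium-only wells, then curve-fitted and categorized by curve class.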
TDP1 cell CPT – growth inhibition of DT40 Tdp1-/-;hTDP1 cells with camptothecin (screen for TDP1 inhibitors); chicken DT40 Tdp1-/-;hTDP1 cells + 20 nM CPT, ATP luminescence, 48 h; Potency, µM (series often up to 46.2 µM), without a hit: top-dose activity change, negative = growth inhibition, actives largely listed as inhibitors; 420,000 compounds, 12% hits; AID 686979; further: potency means the concentration at half of the fitted maximal effect; nearly all actives have a fitted effect of over 55% in size
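Chicken DT40 Tdp1-/- cells complemented with human TDP1, 400 cells/well, exposed to compounds plus 20 nM camptothecin for at least 48 h at 37 C; viability read as ATP content by CellTiter-Glo luminescence.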
IL1B secr inh – inhibitors of inflammasome signaling (IL-1 beta secretion) | THP-1 LPS/ATP IL-1B secretion, AlphaLISA, 16 h; active compounds read low | activity change, % at 57.5 µM | 360,000 compounds, 4.7% hits; in the data active means activity change below about -50%; inconclusive means mostly about -30% to -49%
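THP-1 cells pretreated 1 hr with compounds (up to 57.5 uM final), then stimulated with LPS (250 ng/mL final) plus ATP (1.25 mM final); secreted IL-1B measured by AlphaLISA after 16 hr, decreased signal indicating inhibition.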
HT1080 IDH1KD tx – HT-1080 IDH1 knockdown cell toxicity (counter line); HT-1080 IDH1 knockdown viability, ATP luminescence, 48 h; Potency, µM (doses to about 46.1 µM), inactives show at the top dose activity, negative = toxicity, actives largely listed as cytotoxic; 360,000 compounds, 2% hits; AID 686971;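 further: potency means the concentration at half of the fitted maximal effect; 0% = DMSO wells and -100% = cell-free medium wells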
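After a 2 h attachment period, IDH1KD HT-1080 cells took pin-transferred compound for 48 h at 37 °C; ATP-based luminescence after 10 min room-temperature reagent incubation reported viability.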
DT40 TDP1 no CPT – qHTS for Inhibitors of human tyrosyl-DNA phosphodiesterase 1 (TDP1): qHTS in cells in absence of CPT. DT40 Tdp1-/- hTDP1 cells, no CPT, ATP luminescence, 48 h. Potency, µM (top dose mostly 46.2 µM), for the others: at the highest dose activity change, negative = growth inhibition, hits mostly inhibitors. 420,000 compounds, 15% hits; further: potency means the concentration at half of the fitted maximal effect; nearly all actives have a fitted effect of over 55% in size
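A cellular qHTS used chicken DT40 cells lacking endogenous Tdp1 but carrying stably transfected human TDP1. Compounds were applied without camptothecin, and cell growth kinetics were judged by ATP-dependent luminescence after ≥48 hr.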
* = called active by the depositor; ? = inconclusive; . = not tested or not shown; [ ] = remark or other dose. In the library only some 19% were active in any assay of this set; here they are far more common. Unless noted, the call rests on the fitted dose curve; in most records, active means well fitted curve in the direction sought with a large enough effect; inconclusive means small, poorly fitted or top-dose-only effect, or another doubt; inactive means no such curve, though single readings can be large; an effect the other way counts as inactive or inconclusive. Unless noted, on the % scale 0 is the no-effect control and ±100 the full control effect.

SMILES | HT1080NT lethal | TDP1 cell CPT | IL1B secr inh | HT1080 IDH1KD tx | DT40 TDP1 no CPT
COC(=O)c1ccccc1NC(=O)CN(C)S(=O)(=O)c1ccc(OC)c(C)c1 | -8% | 23µM* | 13 | -20% | ?
COc1ccc(-c2noc(CCC(=O)NCc3ccc(OC)cc3OC)n2)cc1 | . | ? | . | . | 16µM*
Cc1c2cnn(-c3ccccc3)c(=O)c2c(C)n1CC(=O)N1CCN(c2cccc(Cl)c2)CC1 | . | 18µM* | . | . | 13µM*
COc1cccc(C=NNc2nnc(NN=Cc3cccc(OC)c3OC)c3ccccc23)c1OC | -16% | 23µM* | -63* | -11% | 21µM*
COc1cccc(Cn2c(=O)n(Cc3ccco3)c(=O)c3oc4ccccc4c32)c1 | . | ? | . | . | 23µM*
CCc1cc(C(=O)N2CCN(c3ncccn3)CC2)sc1C | -10% | -15% | -9 | -1% | -21%
O=C1c2cccc3c(Nc4ccccc4Cl)c([N+](=O)[O-])cc(c23)C(=O)N1CCO | 1% | ? | -3 | -17% | ?
N#Cc1nc(-c2ccco2)oc1N1CCCC1 | 3% | 5% | 3 | 0% | -1%
CC(C)[C@H](NC(=O)c1ccccc1F)C(=O)OCCN1C(=O)c2ccccc2C1=O | 9% | -2% | 6 | 0% | -1%
O=C(Nc1cc(Cl)cc(Cl)c1)c1coc(=O)c(Br)c1 | 0% | 1.6µM* | . | 2% | 12µM*
CCO/N=C(\C)c1c(O)c2ccccc2n(C)c1=O | ? | 12% | 11 | 29% | 0%
CCOC(=O)c1cc2c(=O)n3cccc(C)c3nc2n(Cc2ccco2)c1=NC(=O)c1cccnc1 | 16% | 16µM* | -13 | 10% | ?
CC(C)c1ccc(C(=O)Nc2ccc(S(=O)(=O)NC3=NCCCCC3)cc2)cc1 | -29% | 16µM* | -17 | ? | 23µM*
CCOC(=O)c1ccc(NC(=O)c2oc3c(c2C)-c2nn(Cc4ccccc4Cl)cc2CC3)cc1 | . | 21µM* | . | . | 21µM*
CCc1cccc(NC(=O)Cn2c(=O)c3cccn3c3ccccc32)c1 | -19% | -5% | 20 | -23% | ?
CCCCOCCCNC(=O)C[C@@H]1C[C@@]2(C(=O)OCC)CCCC=C2N(Cc2ccc3c(c2)OCO3)C1=O | -18% | 6.5µM* | 0 | -25% | ?
Cc1cccc(C)c1NC(=O)COC(=O)c1ccccc1Nc1ccccc1 | 13% | ? | 16 | 9% | 9.2µM*
O=S(=O)(Nc1ccon1)c1ccc(F)c(F)c1 | 17% | -3% | 47 | 7% | 15%
Cc1ccc(S(=O)(=O)N2CCc3ccccc3CC2)cc1 | -10% | -5% | -85* | 0% | ?
Cc1csc2c(N3CCC(C(=O)O)CC3)ncnc12 | -3% | -5% | 15 | 1% | -5%
O=C(Cn1cc[n+](CC(=O)c2ccccc2)c1)c1ccccc1 | 6% | 8.2µM* | -21 | 4% | 4.1µM*
CCN(CC)CCNC(=O)c1ccc(NC(=O)c2ccccc2-c2ccc(C(F)(F)F)cc2)cc1 | 23µM* | 18µM* | -67* | 18µM* | ?
O=C(CSc1cn(CCNC(=O)c2ccccc2)c2ccccc12)NCc1ccco1 | -16% | 26µM* | -18 | -3% | ?
O=C(c1ccccc1)c1ccc2cc(O)ccc2c1 | ? | -18% | -54* | ? | ?
O=C1CC(N2CCN(Cc3ccccc3)CC2)C(=O)N1c1ccccc1 (configuration not stated) | 3% | 2% | 18 | 1% | -2%
SMILES | HT1080NT lethal | TDP1 cell CPT | IL1B secr inh | HT1080 IDH1KD tx | DT40 TDP1 no CPT
COc1cc(OC)cc(-c2nn[nH]n2)c1 | 5% | 10% | 20 | 3% | -1%
O=S(=O)(c1ccc(Cl)cc1)N1CCN(C(=S)NCC2CCCO2)CC1 (configuration not stated) | -6% | ? | -4 | -18% | -27%
CCCCN(CCCC)S(=O)(=O)c1ccc(NC(=O)Cc2cccs2)cc1 | ? | ? | -16 | ? | 21µM*
CC1CC2C3CCC4=CC(=O)C=C[C@]4(C)[C@@]3(Cl)C(O)C[C@]2(C)C1(OC(=O)c1ccco1)C(=O)CCl (some centres not stated) | . | -28% | . | . | -22%
C[C@@H]1O[C@@H](O[C@@H]2[C@@H](O)[C@H](OCCc3ccc(O)c(O)c3)O[C@H](CO)[C@H]2OC(=O)/C=C/c2ccc(O)c(O)c2)[C@H](O)[C@H](O)[C@H]1O | 12% | -14% | 3 | 5% | -1%
OCCNc1ncnc2ccc(Br)cc12 | -10% | ? | 23 | -15% | 6.5µM*
CCn1nnc2cc(C(=O)Nc3cccc(S(=O)(=O)N(C)C)c3)ccc21 | 13% | -16% | -27 | 15% | -27%
Cc1ccc(NC(=O)CN(C)C(=O)/C=C/c2cccs2)cc1 | 14% | -23% | 0 | 12% | -13%
O=C(O)CSc1nc2ccc(NC(=O)COc3ccc(Cl)cc3)cc2s1 | . | -6% | . | . | -4%
Cc1ccc([C@H]2C[C@H](n3cc(COC(=O)c4ccccc4)nn3)[C@@H](O)CN2CC2CCCCC2)cc1 | 9% | ? | 5 | 10% | 21µM*
COc1cc(CN(C(=O)COc2ccc(C)cc2)c2ccccn2)cc(OC)c1OC | . | 8.2µM* | . | . | 9.2µM*
